Source: PubChem BioAssay AID1650 (Southern Research Specialized Biocontainment Screening …, 2009)
Potency and affinity values are given separately. The source made the active and inactive calls. Where a call stands in place of a potency, no number is given. The rule behind the calls is not given here.

Test: mammalian cell viability reduction – secondary assay, cytotoxicity control for West Nile virus antiviral project, dose response (AID 1650)
Details: Mammalian host cell viability, cytotoxicity counter-screen; series mostly up to 10 µM

| SMILES | outcome |
| --- | --- |
| CCOC(=O)c1cc(-c2ccc(OC)cc2F)nc2c1c(C)nn2CCC#N | inactive |
| O=C(NCCCn1ccnc1)c1cc2nc(-c3ccc(Br)cc3)cc(C(F)(F)F)n2n1 | inactive |
| CN1CCN(C(=O)CCN2C(=O)/C(=C/c3ccccc3Cl)SC2=S)CC1 | inactive |
| Cc1cccn2c(=O)c3cc(C(=O)NCCN4CCOCC4)c(=N)n(Cc4ccc(F)cc4)c3nc12 | inactive |
| CC(=O)OCCCNc1cc(Sc2ccc(C)cc2)c2nonc2c1[N+](=O)[O-] | inactive |
| COc1ccc(-n2cc(CNCCCn3ccnc3)c(-c3cccc(F)c3)n2)cc1 | inactive |
